# Values joined by “and” are separate entries in the source; they are usually repeats but may differ in a detail not shown here. Equal values may be shown once. Results filed as inconclusive are left out. Entries that show only a call come without a potency. Active and inactive are the calls of the source. Unless noted, the call rests on the fitted dose curve; in most records, active means well fitted curve in the direction sought with a large enough effect; inconclusive means small, poorly fitted or top-dose-only effect, or another doubt; inactive means no such curve, though single readings can be large; an effect the other way counts as inactive or inconclusive.
# Experiments:
# [1] = target: Calcium and integrin-binding protein 1 (Homo sapiens) (UniProt Q99828); experiment: Primary qHTS for Identification of Calcium Integrin Binding Protein 1 (CIB1) Competitor (AID 1508620); further: potency means the concentration at half of the fitted maximal effect
# Chain of Calcium and integrin-binding protein 1 (Homo sapiens) (Q99828 whole entry, looked up): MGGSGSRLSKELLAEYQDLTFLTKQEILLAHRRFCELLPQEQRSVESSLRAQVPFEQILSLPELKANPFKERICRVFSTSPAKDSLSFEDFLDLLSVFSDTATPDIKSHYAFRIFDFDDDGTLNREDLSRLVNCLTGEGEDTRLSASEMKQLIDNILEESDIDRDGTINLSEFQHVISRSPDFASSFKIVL
# Procedure, shortened: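 CIB1-GST (1 uM final) and compound incubated 15 min at room temperature before adding FITC-alphaIIb peptide tracer (100 nM final). Competition for binding read by fluorescence polarization (ex 480, em 540) after another 15 min at room temperature.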
# [2] = target: Cytochrome P450 2D6 (Homo sapiens) (UniProt P10635); experiment: Cytochrome P450 family 2 subfamily D member 6 (CYP2D6) small molecule antagonists: luciferase biochemical (cell-free) qHTS assay (AID 1645840; active means well fitted curve in the direction sought with a large enough effect in the repeat runs; an effect the other way counts as inactive or inconclusive; further: nearly all actives have a fitted effect of over 55% in size; further: potency means the concentration at half of the fitted maximal effect)
# Chain of Cytochrome P450 2D6 (Homo sapiens) (P10635 whole entry, looked up): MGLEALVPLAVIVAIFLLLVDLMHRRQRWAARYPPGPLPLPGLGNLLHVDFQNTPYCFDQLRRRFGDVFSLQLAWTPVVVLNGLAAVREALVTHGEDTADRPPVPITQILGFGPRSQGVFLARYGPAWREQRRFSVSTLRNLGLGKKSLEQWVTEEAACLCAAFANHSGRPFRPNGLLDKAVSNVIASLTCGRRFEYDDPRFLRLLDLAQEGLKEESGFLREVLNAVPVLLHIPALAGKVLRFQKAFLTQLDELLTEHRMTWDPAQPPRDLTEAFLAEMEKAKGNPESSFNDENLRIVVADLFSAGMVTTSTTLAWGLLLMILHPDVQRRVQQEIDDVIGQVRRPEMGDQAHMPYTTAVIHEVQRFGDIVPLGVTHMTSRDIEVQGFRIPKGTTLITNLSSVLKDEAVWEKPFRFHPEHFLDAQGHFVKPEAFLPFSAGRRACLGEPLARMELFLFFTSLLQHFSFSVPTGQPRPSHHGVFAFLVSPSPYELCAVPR
# Procedure, shortened: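 P450-Glo CYP2D6 system: proluciferin substrate converted by enzyme to luciferin, read by luminescence proportional to activity. Enzyme-substrate mix with compound 10 min at room temperature, then NADPH regeneration 1 h before detection reagent.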
# [3] = Primary qHTS for inhibitors of nuclear receptor binding SET domain protein 2 (NSD2) in an isogenic RCH-ACV NSD2 p.E1099K mutant (9B) (AID 1645876); further: nearly all actives have a fitted effect of over 70% in size; further: potency means the concentration at half of the fitted maximal effect
# [4] = Primary qHTS for inhibitors of nuclear receptor binding SET domain protein 2 (NSD2) in an RCH-ACV wild type WT cells (2C) (AID 1645877); further: nearly all actives have a fitted effect of over 70% in size; further: potency means the concentration at half of the fitted maximal effect
# [5] = target: Cytochrome P450 2C9 (Homo sapiens) (UniProt P11712); experiment: Cytochrome P450 family 2 subfamily C member 9 (CYP2C9) small molecule antagonists: luciferase biochemical (cell-free) qHTS assay (AID 1645842; active means well fitted curve in the direction sought with a large enough effect in the repeat runs; an effect the other way counts as inactive or inconclusive; further: nearly all actives have a fitted effect of over 55% in size; further: potency means the concentration at half of the fitted maximal effect)
# Chain of Cytochrome P450 2C9 (Homo sapiens) (P11712 whole entry, looked up): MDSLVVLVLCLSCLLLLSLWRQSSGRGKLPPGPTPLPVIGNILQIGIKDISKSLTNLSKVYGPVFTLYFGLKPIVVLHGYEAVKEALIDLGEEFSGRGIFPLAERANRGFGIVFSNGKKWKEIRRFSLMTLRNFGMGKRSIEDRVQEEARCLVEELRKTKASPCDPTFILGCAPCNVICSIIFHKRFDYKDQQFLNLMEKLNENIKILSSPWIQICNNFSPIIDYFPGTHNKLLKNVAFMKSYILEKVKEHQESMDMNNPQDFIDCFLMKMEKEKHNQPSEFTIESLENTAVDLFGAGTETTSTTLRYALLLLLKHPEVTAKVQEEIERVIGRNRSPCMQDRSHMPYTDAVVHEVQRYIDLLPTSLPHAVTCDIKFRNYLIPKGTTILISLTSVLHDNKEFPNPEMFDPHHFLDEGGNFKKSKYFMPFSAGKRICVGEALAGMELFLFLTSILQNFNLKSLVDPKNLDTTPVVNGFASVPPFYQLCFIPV
# Procedure, shortened: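 P450-Glo CYP2C9 system: proluciferin substrate with enzyme in mix containing 0.4% BSA, 10 min at room temperature, then NADPH regeneration solution added and incubated 1 h at 37C. Detection reagent stopped reaction; luminescence read after 20 min as RLU.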
# [6] = target: Cytochrome P450 3A4 (Homo sapiens) (UniProt P08684); experiment: Cytochrome P450 family 3 subfamily A member 4 (CYP3A4) small molecule antagonists: luciferase qHTS assay (AID 1645841; active means well fitted curve in the direction sought with a large enough effect in the repeat runs; an effect the other way counts as inactive or inconclusive; further: nearly all actives have a fitted effect of over 45% in size)
# Chain of Cytochrome P450 3A4 (Homo sapiens) (P08684 whole entry, looked up): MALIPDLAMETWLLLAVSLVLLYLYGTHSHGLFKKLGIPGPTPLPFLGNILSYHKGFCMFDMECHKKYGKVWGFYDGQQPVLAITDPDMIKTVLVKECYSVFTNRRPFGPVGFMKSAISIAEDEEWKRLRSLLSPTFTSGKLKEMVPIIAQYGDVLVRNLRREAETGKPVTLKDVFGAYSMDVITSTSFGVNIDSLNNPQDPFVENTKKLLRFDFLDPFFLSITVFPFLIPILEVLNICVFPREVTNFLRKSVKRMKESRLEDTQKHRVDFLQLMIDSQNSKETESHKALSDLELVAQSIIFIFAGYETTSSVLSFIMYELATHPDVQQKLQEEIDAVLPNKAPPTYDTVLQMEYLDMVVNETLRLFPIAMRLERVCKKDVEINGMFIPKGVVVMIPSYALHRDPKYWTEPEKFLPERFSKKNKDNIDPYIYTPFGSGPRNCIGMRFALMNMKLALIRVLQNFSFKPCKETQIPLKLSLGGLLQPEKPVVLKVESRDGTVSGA
# Procedure, shortened: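 Luminescent CYP3A4 activity readout: compounds plus enzyme-substrate mix 10 min at room temperature, reaction started with NADPH regenerating system for 1 h, stopped with detection reagent, read after 20 min. Ketoconazole served as control.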
Structure (SMILES),Potency [1],Potency [2],Potency [3],Potency [4],Potency [5],Potency [6]
O=C1C(Cc2ccc(O)cc2)N2C(=O)CCN(C(=O)NCc3ccccc3)C2CN1Cc1cccc2ccccc12 (centres undefined),inactive,1.07 µM (active),3.65 µM (active),5.15 µM (active),–,–
c1ccc(-c2ccc(CNc3nc(-c4ccccn4)nnc3-c3ccccc3)cc2)cc1,inactive,2.68 µM (active),2.95 µM (active),2.95 µM (active),–,–
CN(C)CCn1cc(-c2ccc(F)cc2)c(-n2cccc2)n1,inactive,15.1 µM (active),inactive,inactive,–,–
CC(C)c1ccc(NC(=O)Cn2cnc3c2c(=O)n(C)c(=O)n3C)cc1,inactive,inactive,inactive,–,–,–
CC(C)(Cc1nc(-c2ccc(O)cn2)no1)C(=O)NC1=C(C(=O)O)CCCC1,inactive,inactive,inactive,–,–,–
Cn1cc(-c2cnn3c(N)c(Br)c([C@@H]4CCCNC4)nc23)cn1,inactive,10.7 µM (active),1.15 µM (active) and 3.72 µM (active),–,–,–
N#Cc1cc(CN2CCC(Nc3ncnc4sc(Cl)cc34)CC2)ccc1F,inactive,1.51 µM (active),14.5 µM (active),20.5 µM (active),–,–
C#Cc1cccc(Nc2nc3cc(C(=O)O)ccc3c3cncnc23)c1,inactive,inactive,4.09 µM (active),2.58 µM (active),–,–
COc1ccc(CCCN2CCC(COC(c3ccccc3)c3ccccc3)CC2)cc1,inactive,0.0535 µM (active),–,16.3 µM (active),–,–
CN1CCN(C(=O)CN[C@@H]2C[C@H]2c2ccc(OCc3ccccc3)cc2)CC1,inactive,10.7 µM (active),–,20.5 µM (active),–,–
O=C(NCCN1CCC(n2c(=O)[nH]c3ccccc32)CC1)c1ccc2ccccc2c1,inactive,12 µM (active),–,16.3 µM (active),–,–
O=C(Nc1ccccc1)N1CCN(c2nc(-c3ccccc3)ns2)CC1,inactive,–,–,–,5.35 µM (active),–
Cc1[nH]c2ccccc2c1CCNC(=O)c1cccs1,inactive,23.9 µM (active),inactive,inactive,–,–
Cc1csc(N(C(=O)CSc2ccc(-c3ccccc3)nn2)C2CC2)n1,inactive,inactive,inactive,inactive,–,–
O=C(Nc1ccn(Cc2ccc(O)cc2C(F)(F)F)n1)c1c(F)cccc1F,inactive,–,–,–,6.01 µM (active),–
c1ccc(-c2cnn3cc(-c4ccc(OCCN5CCOCC5)cc4)cnc23)cc1,inactive,–,–,–,3.38 µM (active),–
COc1ccc2nc3n[nH]c(C)c3c(NCCOCCO)c2c1,50.1 µM (active),9.52 µM (active),–,3.25 µM (active),–,–
O=C(N[C@H](Cc1cscn1)C(=O)N[C@@H](CC1CCCCC1)[C@@H](O)[C@@H](O)C1CC1)c1nc2ccccc2[nH]1,inactive,–,–,–,1.34 µM (active),–
Cc1c(Cl)cccc1S(=O)(=O)Nc1nc(NCCc2ccccc2)nc2c1CN(Cc1ccccc1)CC2,inactive,–,–,–,6.01 µM (active),–
O=C(CN1C2=NCCN2c2ccccc21)c1ccc(-c2ccccc2)cc1,inactive,–,11.5 µM (active),6.49 µM (active),–,inactive
CCN1CCC[C@@H]1CNC(=O)c1ccc2c(c1)NC(=O)c1cccc(C)c1S2,inactive,–,–,–,inactive,inactive
COc1c(F)cccc1C(=O)N1C[C@@H](C)CC[C@H]1CNc1ccc(Br)cn1,inactive,–,–,–,5.35 µM (active),–
Cc1nc2c(C(F)(F)F)cccc2nc1-c1ccc(-c2cccc(S(C)(=O)=O)c2)cc1,inactive,inactive,inactive,inactive,–,–
CN(C)c1ccnc2sc3c(=O)n(N4CCCCCC4)cnc3c12,inactive,–,–,–,7.56 µM (active),–
Cc1nc2ccc(-n3ncc(C(=O)c4cc5ccccc5[nH]4)c3N)cc2[nH]1,inactive,23.9 µM (active),3.25 µM (active) and 2.63 µM (active),7.28 µM (active) and 4.17 µM (active),–,–
COc1ccccc1OCCN1CC(COc2cccc3[nH]c4ccccc4c23)OCC1=O (centres undefined),inactive,–,–,–,0.849 µM (active),–
O=C(NCC(=O)N1CCCC1)Nc1ccc2cnccc2c1,inactive,–,–,–,inactive,–
Cc1cc(C)c2c(c1)C(N(Cc1cc(C(F)(F)F)cc(C(F)(F)F)c1)c1nnn(C)n1)CCCN2CC1CCC(C(=O)O)CC1 (centres undefined),inactive,–,–,–,10.7 µM (active),–

# — PubChem BioAssay (NCATS)
